Reference: ChEMBL document CHEMBL3988442, “University of Dundee, Small-Polar-MMV Screening Library” (2021)
About 13,000 (27%) of roughly 48,000 compounds showed an effect of 50% or more. Some of the results follow.

What follows are molecules tested on Wolbachia pipientis (assay: Anti-Wolbachia Cell-Based Screen). Details: 5 µM.
Format: functional
Design: scale not given: in the data most compounds retested in dose-response had high values

SMILES | Percent Effect
NS(=O)(=O)N1CCc2ccc(NC(=O)CCc3ccncc3)cc21 | -8.791%
CCOC(=O)N1CCN(C(=O)C2CC(=O)N(c3ccccc3Br)C2)CC1 (centres undefined) | 18.95%
O[C@@H]1CN(c2nc3ccccc3s2)CC[C@H]1c1ccc2c(c1)OCO2 | 110.1%
Cc1ccc(S(=O)(=O)N2C[C@H]3C[C@H](NC(=O)c4ccn(C)n4)[C@H]3C2)cc1 | 0.5687%
Cc1ccsc1C(=O)N1CCCc2c(c(=O)n(C)n2C)C1 | 9.7%
N#Cc1cccc(OC2CCN(C(=O)c3cncc(O)c3)CC2)c1 | -9.362%
COc1ncccc1CNC(=O)C1=NN(c2ccccc2)C(=O)CN1 | 17.13%
CCn1ncc2c1C(COCC1CC1)CN(C(=O)c1cccs1)C2 (centres undefined) | 2.096%
Cc1ccc(F)c(C(=O)N2CCN(S(C)(=O)=O)[C@@H](C)C2)c1 | 7.436%
Cc1cnc(C(=O)N2C[C@H]3CN(Cc4nccs4)C[C@H]3C2)cn1 | 103.8%
CC(C)(C)NC(=O)NC(=O)COc1nc(C(C)(C)C)no1 | -2.31%
CNS(=O)(=O)c1ccc(CN2CCCN(c3ccccc3)CC2)cc1 | 23.15%
Cc1ccc(CN2CCN(Cc3ccc4nonc4c3)CC2=O)cc1 | -11.42%
COC[C@@]12CCC[C@@H]1CN(C(=O)Cc1ccccn1)C2.O=C(O)C(F)(F)F | 87.04%
Cc1cc(C)n(CC2CCCN2C(=O)c2ccc3ccccc3n2)n1 (centres undefined) | 90.81%
CN(C)Cc1cc(-c2nccn2CCc2cccnc2)ccc1O | -8.952%
COc1ccc(-c2noc(Cn3cnc(C)c3)n2)c(OC)c1OC | 10.58%
O=C(NCc1cn2c(n1)CN(Cc1cccnc1)CC2)C1CCC1.O=C(O)C(F)(F)F.O=C(O)C(F)(F)F | -2.2%
O=C1CCOC[C@]2(CN(Cc3ccccc3)C[C@H]2c2cccc(F)c2)N1 | 100.5%
CS(=O)(=O)c1ccc(NC(=O)NCc2ccc3c(c2)CCC3)cn1 | 2.355%
CC(C)COCC(NC(=O)c1ccccn1)c1ccco1 (centres undefined) | 12.33%
N#Cc1ccc(N2CCC3(CC2)COCCN3Cc2cccnc2)cc1.O=C(O)C(F)(F)F | -19.62%
CC(c1cccnc1)N1CCN(CCc2ccccn2)CC1 (centres undefined) | -1.072%
NC(=O)C1(c2cnccn2)CCCN1Cc1cccc(Cl)c1 (centres undefined) | 110.7%
O[C@H]1[C@H](n2cc(-c3ccccc3)nn2)c2ccccc2C12CCNCC2 | -3.237%
CCn1cc(CN2CCCC2c2nc(-c3ccccc3)no2)cc1C#N (centres undefined) | -29.44%
O=C(O)C(F)(F)F.O=C(O)C(F)(F)F.O=C(c1ccncc1)N1CC[C@@H]2[C@@H](CC1)OCCN2c1cccnc1 | -4.707%

SMILES | Percent Effect
O=C(c1cnc(O)cc1O)N1CCCC(CCc2ccccc2F)C1 (centres undefined) | 119.6%
C[C@@H]1CN(C(=O)c2nc3ccc(Cl)cn3c2-c2ncc[nH]2)C[C@H](C)O1 | 103.5%
Cn1cc(CN2CCc3ncnc(C4CCOC4)c3CC2)cn1 (centres undefined) | 2.928%
COc1c(CNCc2ccc(C(=O)N(C)C(C)C)cc2)c(C)nn1C | 196.4%
CC(=O)Nc1nc(C(=O)NCc2ccc(N3CCCCCC3)nc2)cs1 | 26.65%
Cn1c(CN2CCN(CC3CC3)CC2)nnc1C1CCC1 | -1.801%
CCc1ccc(S(=O)(=O)N2Cc3c(CN(C)C)nn(C)c3C2)cc1.O=C(O)C(F)(F)F | 97.57%
CC(CNC(=O)c1c[nH]nn1)Oc1ccc(Cl)cc1 (centres undefined) | 99.95%
Cn1cccc1C(=O)N1CCCC2(CCN(CCN3CCCC3)C2=O)C1.O=C(O)C(F)(F)F (centres undefined) | -2.422%
COCCOCCC(=O)Nc1c(-c2ccc(F)cc2)ncn1C | -3.986%
COc1ccccc1-n1c(CC(C)C)nnc1SCC(=O)O | -51.76%
Cn1c(C(F)(F)F)nn(CCNC(=O)c2nc3ccccc3s2)c1=O | -27.26%
O=C(NCC(O)COc1cccc(F)c1)c1ccoc1 (centres undefined) | 11.74%
Cc1cc(C)n(CC2CN(Cc3noc(C4CC4)n3)CCO2)n1 (centres undefined) | 115.4%
CC(C)(C)c1cc(C[C@H]2CNCC[C@H]2CC(=O)NC2CCCCC2)no1 | 10.2%
O=C(c1ccncc1)N1CCc2onc(CN3CCCC3)c2C1 | -9.45%
Cc1n[nH]c(C)c1Sc1ccccc1NC(=O)N1CCN(C)CC1 | 1.27%
CS(=O)(=O)NCc1ncn2c1CN(C(=O)CC1CCCC1)CCC2 | -15.27%
CC(=O)N(Cc1noc(C2CC2)n1)C1CCN(Cc2ccncc2)C1 (centres undefined) | 0.6841%
CCS(=O)(=O)CC(=O)NCC1(c2c(F)cccc2F)CCCC1 | -2.417%
O=C(CN1CCOC(Cn2cccn2)C1)Nc1nccs1 (centres undefined) | -0.2623%
Cn1cc(C(O)CNC(=O)c2cc(Br)ccc2Cl)cn1 (centres undefined) | 133.1%
Cc1cc(CN2CCC=C(CN(C)C(=O)c3ccco3)C2)no1 | -5.355%
CCN(CC)c1ccc(NS(=O)(=O)c2cnn(C)c2)cn1 | -7.679%
CS(=O)(=O)CC(=O)N1C[C@H]2CCC[C@@]2(COc2ccccn2)C1.O=C(O)C(F)(F)F | 109.7%
CCn1nc(C(=O)N2CCNCC2C(=O)Nc2ccc(C)nc2)cc1C (centres undefined) | -9.898%
CCOc1nc2cnccc2n(CC(=O)NCc2ccc(C)cc2)c1=O | 143.1%
